From PubChem BioAssay AID1159580 (chemical genetic matrix, 2015)
Several values for one entry are separate records, joined by “and”; a condition that tells them apart may be missing. Identical values can stand only once. About 2,000 (36%) of roughly 5,500 compounds were called active. Inconclusive results (about 18%) are left out. Cut-off read from the data, not from the text of the source: active = normalized growth mostly below about 0.91 (no sharp cut-off); inconclusive = no clear call, values can overlap the other calls; inactive = mostly above about 0.92. Some of the results follow.

Experiment: chemical genetic growth profiling, strain panel (AID 1159580);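 note: tested at 20 µM; growth read once vehicle control cultures reached saturation at 30 °C; 1 = growth at the plate median or of vehicle wells; lower values mean less growth of the strain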
Details: S. cerevisiae deletion strains, growth OD

Measured: normalized growth

COc1cc([C@H]2Oc3cc([C@H]4Oc5cc(O)cc(O)c5C(=O)[C@@H]4O)ccc3O[C@@H]2CO)ccc1O
inactive: locus YAL013W, strain DEP1, active compounds read low 1 | locus YAL021C, strain ccr4, active compounds read low 0.987 | locus YAL026C, strain drs2, active compounds read low 1 | locus YAL030W, strain snc1, active compounds read low 1.01 | locus YBL061C, strain skt5, active compounds read low 1.01 | locus YBR009C, strain hhf1, active compounds read low 1 | locus YBR021W, strain FUR4, active compounds read low 1.06 | locus YBR023C, strain chs3, active compounds read low 1.01 | locus YBR171W, strain sec66, active compounds read low 1.02 | locus YBR229C, strain ROT2, active compounds read low 0.991 | locus YBR231C, strain swc5, active compounds read low 1.02 | locus YBR279W, strain paf1, active compounds read low 1.01 | locus YCL011C, strain gbp2, active compounds read low 1 | locus YCL016C, strain dcc1, active compounds read low 0.992 | locus YCL029C, strain bik1, active compounds read low 0.97 | locus YCL061C, strain MRC1, active compounds read low 1.01 | locus YCL069W, strain vba3, active compounds read low 1.01 | locus YCR088W, strain abp1, active compounds read low 1.01 | locus YDL005C, strain med2, active compounds read low 1.01 | locus YDL035C, strain GPR1, active compounds read low 0.987 | locus YDL040C, strain nat1, active compounds read low 1.01 | locus YDL074C, strain BRE1, active compounds read low 0.986 | locus YDL101C, strain DUN1, active compounds read low 0.989 | locus YDL134C, strain PPH21, active compounds read low 1.01 | locus YDL185W, strain tfp1, active compounds read low 0.964 | locus YDL192W, strain arf1, active compounds read low 0.97 | locus YDR001C, strain nth1, active compounds read low 1.01 | locus YDR069C, strain doa4, active compounds read low 0.998 | locus YDR101C, strain arx1, active compounds read low 0.976 | locus YDR137W, strain rgp1, active compounds read low 0.996 | locus YDR150W, strain NUM1, active compounds read low 0.969 | locus YDR159W, strain sac3, active compounds read low 0.997 | locus YDR162C, strain NBP2, active compounds read low 1.02 | locus YDR195W, strain ref2 1.02 | locus YDR297W, strain sur2, active compounds read low 1.02 | locus YDR318W, strain mcm21, active compounds read low 0.97 | locus YDR334W, strain swr1, active compounds read low 1.01 | locus YDR335W, strain msn5, active compounds read low 1 | locus YDR388W, active compounds read low 0.984 | locus YDR392W, strain spt3, active compounds read low 0.955 | locus YDR502C, strain sam2, active compounds read low 0.977 | locus YEL003W, strain gim4, active compounds read low 1.01 | locus YEL037C, strain rad23, active compounds read low 1.01 | locus YEL061C, strain CIN8 (second series), active compounds read low 1.02 | locus YEL061C, strain CIN8, active compounds read low 1 | locus YER015W, strain faa2, active compounds read low 1 | locus YER016W, strain bim1, active compounds read low 1.01 | locus YER110C, active compounds read low 0.958 | locus YER111C, strain swi4, active compounds read low 1 | locus YER155C, strain BEM2 (second series), active compounds read low 1.03 | locus YER155C, strain BEM2, active compounds read low 1.02 | locus YER167W, strain BCK2, active compounds read low 0.992 | locus YFR010W, strain ubp6, active compounds read low 0.995 | locus YGL078C, strain dbp3, active compounds read low 0.965 | locus YGL086W, strain mad1, active compounds read low 0.975 | locus YGL167C, strain pmr1, active compounds read low 1.01 | locus YGL173C, strain kem1, active compounds read low 1.01 | locus YGL227W, strain vid30, active compounds read low 1.01 | locus YGL240W, strain doc1, active compounds read low 1.03 | locus YGL248W, strain PDE1, active compounds read low 1.01 | locus YGL253W, strain hxk2, active compounds read low 0.989 | locus YGR078C, strain PAC10, active compounds read low 0.989 | locus YGR135W, strain pre9, active compounds read low 0.987 | locus YGR229C, strain SMI1, active compounds read low 1.01 | locus YGR252W, strain gcn5, active compounds read low 0.961 | locus YHR013C, strain ard1, active compounds read low 1 | locus YHR027C, strain rpn1, active compounds read low 1 | locus YHR030C, strain SLT2, active compounds read low 0.999 and 1.02 | locus YHR079C, strain IRE1 (second series), active compounds read low 0.984 | locus YHR079C, strain IRE1, active compounds read low 0.996 | locus YHR094C, strain hxt1, active compounds read low 0.971 | locus YHR129C, strain ARP1, active compounds read low 1 | locus YHR142W, strain chs7, active compounds read low 0.997 | locus YHR200W, strain rpn10, active compounds read low 0.959 | locus YIL066C, strain RNR3, active compounds read low 0.968 | locus YIL073C, strain SPO22, active compounds read low 0.906 | locus YIL125W, strain kgd1, active compounds read low 0.987 | locus YIR030C, strain dcg1, active compounds read low 0.981 | locus YJL092W, strain hpr5, active compounds read low 1.01 | locus YJL095W, strain BCK1 (second series), active compounds read low 1.02 | locus YJL095W, strain BCK1, active compounds read low 0.998 and 0.981 | locus YJL115W, strain asf1, active compounds read low 1.01 | locus YJL129C, strain trk1, active compounds read low 1.03 | locus YJL134W, strain LCB3, active compounds read low 1 | locus YJL154C, strain vps35, active compounds read low 1.01 | locus YJL164C, strain tpk1, active compounds read low 0.989 | locus YJL166W, strain qcr8, active compounds read low 1.01 | locus YJL168C, strain set2, active compounds read low 0.98 | locus YJL187C, strain SWE1 (second series), active compounds read low 0.988 | locus YJL187C, strain SWE1, active compounds read low 1.01 | locus YJR043C, strain POL32, active compounds read low 0.998 | locus YJR066W, strain TOR1, active compounds read low 0.954
